This note sets out measurements from paper PMC7862700, “An all-to-all approach to the identification of sequence-specific readers for epigenetic DNA modifications on cytosine”.

What all share (assay): DAPPL (digital affinity profiling via proximity ligation, sequencing); 10 mM Tris-HCl pH 7.5, 50 mM NaCl, 1 mM DTT, 4% glycerol, room temperature, 30 min; GST-TFs on glutathione beads, 16-mer random dsDNA library, 0.1% formaldehyde crosslink after washing; high values mean tight binding
Assay [1] deals with T1, FEV (Homo sapiens, UniProt Q99581 1-238).
T1 sequence: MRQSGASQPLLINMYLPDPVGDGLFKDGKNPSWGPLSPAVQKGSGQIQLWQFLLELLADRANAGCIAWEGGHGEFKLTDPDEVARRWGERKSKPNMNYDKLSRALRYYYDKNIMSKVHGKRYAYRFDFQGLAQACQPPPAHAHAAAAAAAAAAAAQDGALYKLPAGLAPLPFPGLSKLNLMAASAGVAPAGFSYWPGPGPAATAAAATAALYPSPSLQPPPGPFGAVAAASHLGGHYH
The note with it: protein: recombinant; tags: N-terminal GST; dsDNA, one strand shown. The method in brief:
(§1)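 Binding signal is each hexamer's read frequency for a factor divided by its frequency in the tag-only sample. The factors were GST-fused human transcription factors from yeast, captured on glutathione beads, DNA-barcoded and pooled with that sample. Pools were incubated with 200 nmole of a random double-stranded 16-mer DNA library in Tris/NaCl/DTT/glycerol buffer at room temperature for 30 min, then washed, crosslinked with 0.1% formaldehyde, proximity-ligated with BsaI/T4 ligase (1 h, 37 °C), PCR-amplified and sequenced on an Illumina NextSeq500.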

Assay [2] has as its target ETV5 (Homo sapiens, UniProt P41161 1-510). The note with it: protein: recombinant; tags: N-terminal GST; dsDNA, one strand shown. The method in brief:
as §1

Assay [3] concerns the target HSF1 (Homo sapiens, UniProt Q00613 1-529). The note with it: protein: recombinant; tags: N-terminal GST; chain copies: 3; dsDNA, one strand shown. Summed up:
as §1

Assay [4] addresses T2, SPIC (Homo sapiens, UniProt Q8N5J4 1-248).
T2 sequence: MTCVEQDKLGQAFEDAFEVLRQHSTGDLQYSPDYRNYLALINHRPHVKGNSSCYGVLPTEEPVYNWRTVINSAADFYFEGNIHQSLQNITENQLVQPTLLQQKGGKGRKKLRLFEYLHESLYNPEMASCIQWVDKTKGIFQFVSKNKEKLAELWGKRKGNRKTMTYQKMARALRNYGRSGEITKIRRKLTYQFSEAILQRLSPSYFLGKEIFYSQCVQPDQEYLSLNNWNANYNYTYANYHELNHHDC
The note with it: protein: recombinant; tags: N-terminal GST; dsDNA, one strand shown. Summed up:
as §1

The target in assay [5] is ELF4 (Homo sapiens, UniProt Q99607 1-663). The note with it: protein: recombinant; tags: N-terminal GST; dsDNA, one strand shown. The method in brief: as §1
The target in assay [6] is T3, ELK4 (Homo sapiens, UniProt P28324-2 1-405).
T3 sequence: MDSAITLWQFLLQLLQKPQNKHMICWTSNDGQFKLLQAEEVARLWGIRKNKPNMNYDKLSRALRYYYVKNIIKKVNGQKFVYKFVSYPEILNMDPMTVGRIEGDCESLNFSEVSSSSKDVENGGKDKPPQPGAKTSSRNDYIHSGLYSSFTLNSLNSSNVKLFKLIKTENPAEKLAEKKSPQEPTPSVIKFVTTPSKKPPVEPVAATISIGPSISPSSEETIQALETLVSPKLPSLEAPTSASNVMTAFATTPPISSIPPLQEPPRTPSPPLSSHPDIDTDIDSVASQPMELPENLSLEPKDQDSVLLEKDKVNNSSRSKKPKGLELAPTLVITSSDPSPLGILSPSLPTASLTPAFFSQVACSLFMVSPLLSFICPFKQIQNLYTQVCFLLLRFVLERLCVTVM
The note with it: protein: recombinant; tags: N-terminal GST; dsDNA, one strand shown. Summed up: as §1

Assay [7] concerns the target T4, ETV2 (Homo sapiens, UniProt O00321 1-342).
T4 sequence: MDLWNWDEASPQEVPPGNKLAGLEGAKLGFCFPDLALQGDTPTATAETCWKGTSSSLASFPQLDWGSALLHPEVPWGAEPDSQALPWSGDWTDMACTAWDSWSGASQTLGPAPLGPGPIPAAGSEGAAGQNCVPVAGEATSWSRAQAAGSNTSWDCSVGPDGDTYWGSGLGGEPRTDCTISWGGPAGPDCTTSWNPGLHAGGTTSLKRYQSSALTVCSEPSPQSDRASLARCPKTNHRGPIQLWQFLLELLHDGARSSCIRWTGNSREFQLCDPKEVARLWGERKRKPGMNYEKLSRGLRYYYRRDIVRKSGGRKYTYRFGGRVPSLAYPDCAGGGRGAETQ
The note with it: protein: recombinant; tags: N-terminal GST; dsDNA, one strand shown. The method in brief:
as §1

Assay [8] has as its target T5, ELF3 (Homo sapiens, UniProt P78545 1-371).
T5 sequence: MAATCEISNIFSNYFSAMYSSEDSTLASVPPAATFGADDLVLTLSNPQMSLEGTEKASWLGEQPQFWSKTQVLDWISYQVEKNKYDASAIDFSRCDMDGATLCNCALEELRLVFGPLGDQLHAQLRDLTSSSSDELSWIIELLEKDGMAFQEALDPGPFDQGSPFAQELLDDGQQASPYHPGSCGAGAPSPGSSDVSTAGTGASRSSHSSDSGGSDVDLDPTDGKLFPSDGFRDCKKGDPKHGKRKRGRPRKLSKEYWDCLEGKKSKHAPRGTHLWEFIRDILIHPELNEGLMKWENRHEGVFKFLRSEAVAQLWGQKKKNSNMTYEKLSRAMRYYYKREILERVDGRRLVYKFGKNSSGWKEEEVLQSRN
The note with it: protein: recombinant; tags: N-terminal GST; dsDNA, one strand shown. Summed up: as §1

The target in assay [9] is CRX (Homo sapiens, UniProt O43186 1-299). The note with it: protein: recombinant; tags: N-terminal GST; dsDNA, one strand shown. The method in brief:
as §1

Assay [10] addresses ETV1 (Homo sapiens, UniProt P50549 1-477). The note with it: protein: recombinant; tags: N-terminal GST; dsDNA, one strand shown. The method in brief: as §1
Assay [11] deals with T6, ERF (Homo sapiens, UniProt P50548 1-548).
T6 sequence: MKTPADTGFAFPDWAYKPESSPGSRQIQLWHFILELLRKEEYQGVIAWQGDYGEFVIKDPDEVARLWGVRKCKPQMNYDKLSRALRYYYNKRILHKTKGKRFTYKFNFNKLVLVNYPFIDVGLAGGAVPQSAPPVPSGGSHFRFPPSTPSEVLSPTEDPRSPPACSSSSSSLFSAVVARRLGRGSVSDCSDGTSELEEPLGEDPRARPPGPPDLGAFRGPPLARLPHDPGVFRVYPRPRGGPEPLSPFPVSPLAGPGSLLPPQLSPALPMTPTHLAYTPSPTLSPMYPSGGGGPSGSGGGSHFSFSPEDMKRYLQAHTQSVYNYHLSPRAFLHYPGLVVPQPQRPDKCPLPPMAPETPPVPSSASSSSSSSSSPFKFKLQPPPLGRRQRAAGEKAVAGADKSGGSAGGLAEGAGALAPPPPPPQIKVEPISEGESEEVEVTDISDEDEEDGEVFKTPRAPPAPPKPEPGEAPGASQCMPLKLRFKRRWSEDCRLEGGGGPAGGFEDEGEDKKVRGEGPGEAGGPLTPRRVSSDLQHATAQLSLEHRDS
The note with it: protein: recombinant; tags: N-terminal GST; dsDNA, one strand shown. The method in brief: as §1

The target in assay [12] is T7, ETV3L (Homo sapiens, UniProt Q6ZN32 1-361).
T7 sequence: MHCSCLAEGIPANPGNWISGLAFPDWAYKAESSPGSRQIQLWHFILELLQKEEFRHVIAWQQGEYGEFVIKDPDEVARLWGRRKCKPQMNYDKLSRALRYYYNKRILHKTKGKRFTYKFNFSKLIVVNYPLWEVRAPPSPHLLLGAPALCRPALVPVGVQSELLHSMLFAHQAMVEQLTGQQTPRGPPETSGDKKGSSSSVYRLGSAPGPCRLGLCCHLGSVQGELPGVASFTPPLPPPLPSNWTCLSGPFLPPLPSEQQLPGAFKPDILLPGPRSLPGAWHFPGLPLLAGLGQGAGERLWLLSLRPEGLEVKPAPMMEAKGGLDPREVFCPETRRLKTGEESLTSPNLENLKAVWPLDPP
The note with it: protein: recombinant; tags: N-terminal GST; dsDNA, one strand shown. Summed up:
as §1

For assay [13], the target named is T8, ETS2 (Homo sapiens, UniProt P15036 1-469).
T8 sequence: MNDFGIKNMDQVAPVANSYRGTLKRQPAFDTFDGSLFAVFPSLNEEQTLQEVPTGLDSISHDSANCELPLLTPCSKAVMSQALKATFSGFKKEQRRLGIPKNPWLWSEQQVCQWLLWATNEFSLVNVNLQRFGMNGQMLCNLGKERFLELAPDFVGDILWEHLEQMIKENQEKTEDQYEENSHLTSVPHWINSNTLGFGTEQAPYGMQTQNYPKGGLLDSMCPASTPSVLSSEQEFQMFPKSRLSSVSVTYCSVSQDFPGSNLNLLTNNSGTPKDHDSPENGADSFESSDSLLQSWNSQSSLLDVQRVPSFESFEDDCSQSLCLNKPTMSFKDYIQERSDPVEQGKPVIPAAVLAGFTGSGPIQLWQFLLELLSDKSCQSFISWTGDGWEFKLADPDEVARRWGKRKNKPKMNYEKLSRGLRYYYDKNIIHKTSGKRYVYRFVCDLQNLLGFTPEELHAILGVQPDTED
The note with it: protein: recombinant; tags: N-terminal GST; dsDNA, one strand shown. Summed up: as §1

For assay [14], the target named is T9, SPDEF (Homo sapiens, UniProt O95238 1-335).
T9 sequence: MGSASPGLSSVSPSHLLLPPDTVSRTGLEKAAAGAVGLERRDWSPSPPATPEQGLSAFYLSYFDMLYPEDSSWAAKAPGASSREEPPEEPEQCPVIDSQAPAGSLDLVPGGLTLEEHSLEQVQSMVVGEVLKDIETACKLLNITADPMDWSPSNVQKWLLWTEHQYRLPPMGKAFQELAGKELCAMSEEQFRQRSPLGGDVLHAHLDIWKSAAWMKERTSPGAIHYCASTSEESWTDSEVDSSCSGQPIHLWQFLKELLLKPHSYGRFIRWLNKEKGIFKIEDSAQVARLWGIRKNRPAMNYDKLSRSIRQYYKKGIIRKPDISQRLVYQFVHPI
The note with it: protein: recombinant; tags: N-terminal GST; dsDNA, one strand shown. The method in brief:
as §1

In assay [15] the target is T10, ETV7 (Homo sapiens, UniProt Q9Y603 1-341).
T10 sequence: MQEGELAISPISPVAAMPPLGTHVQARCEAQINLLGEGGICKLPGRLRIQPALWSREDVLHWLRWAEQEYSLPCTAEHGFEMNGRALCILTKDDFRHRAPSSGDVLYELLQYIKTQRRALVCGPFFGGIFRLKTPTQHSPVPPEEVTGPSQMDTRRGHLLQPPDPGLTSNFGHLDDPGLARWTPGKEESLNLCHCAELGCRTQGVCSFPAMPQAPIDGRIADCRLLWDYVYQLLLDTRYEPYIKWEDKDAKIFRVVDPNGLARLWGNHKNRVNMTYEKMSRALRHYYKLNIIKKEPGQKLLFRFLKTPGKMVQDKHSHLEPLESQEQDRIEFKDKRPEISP
The note with it: protein: recombinant; tags: N-terminal GST; dsDNA, one strand shown. The method in brief:
as §1

The target of assay [16] is T11, ELF5 (Homo sapiens, UniProt Q9UKW6-2 1-255).
T11 sequence: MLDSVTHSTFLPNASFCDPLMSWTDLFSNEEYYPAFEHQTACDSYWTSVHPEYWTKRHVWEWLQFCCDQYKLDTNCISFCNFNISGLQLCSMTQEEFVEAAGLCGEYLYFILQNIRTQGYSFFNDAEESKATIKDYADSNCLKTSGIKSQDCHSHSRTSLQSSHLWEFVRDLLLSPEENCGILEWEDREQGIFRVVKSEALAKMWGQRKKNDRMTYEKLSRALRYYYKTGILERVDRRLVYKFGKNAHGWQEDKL
The note with it: protein: recombinant; tags: N-terminal GST; dsDNA, one strand shown. The method in brief:
as §1

The target of assay [17] is T12, ETV3 (Homo sapiens, UniProt P41162-2 1-143).
T12 sequence: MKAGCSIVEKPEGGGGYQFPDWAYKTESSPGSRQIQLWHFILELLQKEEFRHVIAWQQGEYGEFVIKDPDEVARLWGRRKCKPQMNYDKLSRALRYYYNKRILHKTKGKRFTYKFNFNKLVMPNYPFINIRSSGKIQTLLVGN
The note with it: protein: recombinant; tags: N-terminal GST; dsDNA, one strand shown. Summed up: as §1

Assay [18] has as its target ETV6 (Homo sapiens, UniProt P41212 1-452). The note with it: protein: recombinant; tags: N-terminal GST; dsDNA, one strand shown. Summed up:
as §1

Chain of ETV6 (P41212 whole entry): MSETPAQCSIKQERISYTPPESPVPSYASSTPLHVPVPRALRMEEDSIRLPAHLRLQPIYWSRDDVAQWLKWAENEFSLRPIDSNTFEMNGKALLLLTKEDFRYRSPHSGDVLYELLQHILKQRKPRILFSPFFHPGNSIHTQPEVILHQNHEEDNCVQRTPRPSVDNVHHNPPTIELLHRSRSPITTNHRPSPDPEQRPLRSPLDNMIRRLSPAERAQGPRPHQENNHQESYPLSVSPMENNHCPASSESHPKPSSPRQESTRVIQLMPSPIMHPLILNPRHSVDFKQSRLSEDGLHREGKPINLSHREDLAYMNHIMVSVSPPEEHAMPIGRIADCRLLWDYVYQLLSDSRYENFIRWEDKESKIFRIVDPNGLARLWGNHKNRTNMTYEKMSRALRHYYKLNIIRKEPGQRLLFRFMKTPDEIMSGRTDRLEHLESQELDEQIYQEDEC
Chain of HSF1 (Q00613 whole entry): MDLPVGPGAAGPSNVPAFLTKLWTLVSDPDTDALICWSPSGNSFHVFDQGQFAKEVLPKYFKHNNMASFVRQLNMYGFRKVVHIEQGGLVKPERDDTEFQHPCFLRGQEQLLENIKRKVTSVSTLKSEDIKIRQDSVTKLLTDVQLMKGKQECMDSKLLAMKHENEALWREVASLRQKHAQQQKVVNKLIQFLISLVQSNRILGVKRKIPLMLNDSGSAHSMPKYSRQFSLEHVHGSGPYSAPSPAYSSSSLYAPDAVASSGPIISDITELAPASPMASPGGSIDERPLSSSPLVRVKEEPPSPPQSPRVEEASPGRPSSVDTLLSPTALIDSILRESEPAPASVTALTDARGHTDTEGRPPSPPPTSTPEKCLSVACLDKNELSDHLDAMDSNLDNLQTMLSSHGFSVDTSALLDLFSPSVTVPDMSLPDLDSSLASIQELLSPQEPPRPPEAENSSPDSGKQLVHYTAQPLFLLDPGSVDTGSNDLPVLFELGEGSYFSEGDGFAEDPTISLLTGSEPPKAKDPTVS
Chain of ETV5 (P41161 whole entry): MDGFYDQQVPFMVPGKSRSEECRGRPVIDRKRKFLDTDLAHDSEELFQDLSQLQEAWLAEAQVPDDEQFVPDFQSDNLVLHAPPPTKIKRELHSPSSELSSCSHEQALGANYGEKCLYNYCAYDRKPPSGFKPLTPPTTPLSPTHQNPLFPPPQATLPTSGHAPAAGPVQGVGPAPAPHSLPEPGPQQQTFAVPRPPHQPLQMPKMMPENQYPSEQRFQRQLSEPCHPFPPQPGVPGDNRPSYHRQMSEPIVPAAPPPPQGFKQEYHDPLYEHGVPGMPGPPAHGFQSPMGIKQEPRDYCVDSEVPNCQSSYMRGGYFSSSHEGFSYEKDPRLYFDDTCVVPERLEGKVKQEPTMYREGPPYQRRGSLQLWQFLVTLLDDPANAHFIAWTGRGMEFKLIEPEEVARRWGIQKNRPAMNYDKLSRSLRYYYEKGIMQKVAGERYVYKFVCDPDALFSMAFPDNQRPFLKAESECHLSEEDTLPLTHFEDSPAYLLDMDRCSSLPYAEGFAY
Chain of ETV1 (P50549 whole entry): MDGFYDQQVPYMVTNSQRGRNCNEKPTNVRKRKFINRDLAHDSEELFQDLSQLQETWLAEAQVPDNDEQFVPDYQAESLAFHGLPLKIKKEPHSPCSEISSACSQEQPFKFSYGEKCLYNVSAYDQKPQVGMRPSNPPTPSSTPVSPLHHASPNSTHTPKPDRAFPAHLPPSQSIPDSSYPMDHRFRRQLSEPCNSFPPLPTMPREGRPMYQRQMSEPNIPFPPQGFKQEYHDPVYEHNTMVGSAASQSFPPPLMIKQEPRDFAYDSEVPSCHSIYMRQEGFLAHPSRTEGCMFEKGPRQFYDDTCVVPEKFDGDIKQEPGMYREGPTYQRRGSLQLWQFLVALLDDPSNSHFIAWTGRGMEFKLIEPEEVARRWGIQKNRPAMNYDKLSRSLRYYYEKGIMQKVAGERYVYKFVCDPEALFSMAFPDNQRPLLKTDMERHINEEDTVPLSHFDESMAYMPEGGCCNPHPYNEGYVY
Chain of ELF4 (Q99607 whole entry): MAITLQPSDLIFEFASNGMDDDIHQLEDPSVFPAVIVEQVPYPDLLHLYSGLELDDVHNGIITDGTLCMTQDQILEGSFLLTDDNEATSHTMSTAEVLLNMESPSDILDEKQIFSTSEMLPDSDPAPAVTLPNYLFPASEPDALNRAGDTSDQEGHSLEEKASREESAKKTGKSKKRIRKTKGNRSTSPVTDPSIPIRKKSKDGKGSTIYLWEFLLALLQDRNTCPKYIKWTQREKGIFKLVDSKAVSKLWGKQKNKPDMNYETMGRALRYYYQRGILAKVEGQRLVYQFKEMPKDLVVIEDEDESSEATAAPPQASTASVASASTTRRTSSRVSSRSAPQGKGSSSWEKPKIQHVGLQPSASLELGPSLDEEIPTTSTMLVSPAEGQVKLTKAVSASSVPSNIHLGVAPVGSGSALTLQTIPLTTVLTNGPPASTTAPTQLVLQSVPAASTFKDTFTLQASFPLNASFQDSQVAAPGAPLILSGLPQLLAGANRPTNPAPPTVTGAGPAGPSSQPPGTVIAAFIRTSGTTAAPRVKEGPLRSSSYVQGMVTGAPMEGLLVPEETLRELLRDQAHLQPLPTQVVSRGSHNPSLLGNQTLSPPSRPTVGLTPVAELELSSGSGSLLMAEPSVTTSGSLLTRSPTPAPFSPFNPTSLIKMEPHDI
Chain of CRX (O43186 whole entry): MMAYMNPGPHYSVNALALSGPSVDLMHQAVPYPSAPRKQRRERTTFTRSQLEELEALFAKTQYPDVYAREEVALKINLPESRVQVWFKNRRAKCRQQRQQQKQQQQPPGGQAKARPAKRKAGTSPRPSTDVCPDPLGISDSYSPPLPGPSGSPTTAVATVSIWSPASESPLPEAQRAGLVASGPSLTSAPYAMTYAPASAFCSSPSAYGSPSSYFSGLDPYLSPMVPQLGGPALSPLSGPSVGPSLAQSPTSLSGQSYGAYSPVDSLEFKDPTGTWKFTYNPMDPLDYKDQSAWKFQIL

As for CTTGGA, the binding signal in assay [1] is 1.04 fold enrichment (6-mer frequency, TF over GST control); in [2], 1.12 fold enrichment (6-mer frequency, TF over GST control); in assay [3] it was 1.26 fold enrichment (6-mer frequency, TF over GST control); in assay [4] it was 1.2 fold enrichment (6-mer frequency, TF over GST control); in assay [5], 1.21 fold enrichment (6-mer frequency, TF over GST control); in assay [6], 1.09 fold enrichment (6-mer frequency, TF over GST control). Moreover, the binding signal was 1.12 fold enrichment (6-mer frequency, TF over GST control) in [7]; 1.3 fold enrichment (6-mer frequency, TF over GST control) in [8]; 1.17 fold enrichment (6-mer frequency, TF over GST control) in assay [9]; 1.17 fold enrichment (6-mer frequency, TF over GST control) in assay [10]; 1.12 fold enrichment (6-mer frequency, TF over GST control) in [11]; 1.11 fold enrichment (6-mer frequency, TF over GST control) in assay [12]. Besides, the binding signal in assay [13] is 1.14 fold enrichment (6-mer frequency, TF over GST control); in assay [14], 1.22 fold enrichment (6-mer frequency, TF over GST control); in assay [15], 1.14 fold enrichment (6-mer frequency, TF over GST control); in assay [16], 1.09 fold enrichment (6-mer frequency, TF over GST control); in assay [17], 1.08 fold enrichment (6-mer frequency, TF over GST control); in assay [18], 1.03 fold enrichment (6-mer frequency, TF over GST control).
